In PubChem BioAssay (EPA / NIEHS):
Values joined by “and” are separate entries in the source; they are usually repeats but may differ in a detail not shown here. Equal values may be shown once. Results filed as inconclusive are left out. The source holds several records for some structures; these can differ, active in one and inactive in another. Active and inactive are the calls of the source. Rule for the calls, unless noted: active = hit-call score of the fitted dose curve at least 0.9, where 1 is the maximum; inactive = score below 0.9.

Experiments:
[1] = target: human Vitamin D Receptor (VDR), VDR (gene 7421) (UniProt P11473); assay: ATG_VDR_TRANS: Attagene TRANS-FACTORIAL HepG2 Assay for human Vitamin D Receptor (VDR) (AID 2283022; active = hit-call score of the fitted dose curve at least 0.9, where 1 is the maximum)
Chain of human Vitamin D Receptor (VDR), VDR (gene 7421) (P11473 whole entry, looked up, the tested form may be a part): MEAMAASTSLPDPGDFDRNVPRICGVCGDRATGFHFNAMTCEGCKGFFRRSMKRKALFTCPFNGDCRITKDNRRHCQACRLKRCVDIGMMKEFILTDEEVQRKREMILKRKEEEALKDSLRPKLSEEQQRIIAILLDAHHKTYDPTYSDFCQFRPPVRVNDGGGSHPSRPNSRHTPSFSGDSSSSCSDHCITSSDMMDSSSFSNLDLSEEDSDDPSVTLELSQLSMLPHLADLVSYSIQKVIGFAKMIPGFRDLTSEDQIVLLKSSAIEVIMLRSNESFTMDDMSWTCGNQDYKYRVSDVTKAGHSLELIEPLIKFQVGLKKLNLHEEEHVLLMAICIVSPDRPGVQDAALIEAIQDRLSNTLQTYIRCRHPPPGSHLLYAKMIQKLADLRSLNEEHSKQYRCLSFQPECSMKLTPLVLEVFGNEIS
Outline: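 RT-PCR/capillary electrophoresis read-out of reporter mRNA induction in transiently transfected HepG2; 24 h dosing; chimeric NR-Gal4 (TRANS format); gain-of-signal fit against DMSO baseline.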

[2] = BSK_3C_Vis: BioMAP Diversity Plus: 3C Assay for Morphology Visualization (AID 2283025); conditions: primary human endothelial cells (HUVEC);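 note: fitted both ways so gain or loss versus DMSO counts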;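 for AC50: light microscopy image of cell morphology used as background control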
Outline: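 Human umbilical vein endothelial cell morphology was inspected by light microscopy 24 h after chemical dosing; scored bidirectionally relative to DMSO.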

[3] = read-out: Vascular endothelial growth factor receptor 2 (Homo sapiens) (UniProt P35968); assay: BSK_4H_VEGFRII: BioMAP Diversity Plus: 4H Assay for Vascular endothelial growth factor receptor 2 (VEGFR2) Biomarker Activity (AID 2283031); conditions: primary human endothelial cells (HUVEC); actives raise or lower the signal;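 for AC50: cell-surface VEGFR2 protein level quantified by ELISA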
Outline: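 HUVEC (human primary), 4H system; 24 h post-dose; VEGFRII by ELISA; bidirectional curve fit vs DMSO baseline; gain or loss of signal scored.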

[4] = read-out: Transforming growth factor beta 1 (TGFb1), TGFB1 (gene 7040); assay: BSK_BE3C_TGFb1: BioMAP Diversity Plus: BE3C Assay for Transforming growth factor beta 1 (TGFb1) Biomarker Activity (AID 2283036); conditions: primary human bronchial epithelial cells; actives raise or lower the signal
Outline: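 Primary human bronchial epithelial cells dosed with chemical; TGF-b1 measured by ELISA 24 h after dosing. Bidirectional curve fitting against DMSO negative control; SRB total-protein staining in parallel cultures gauged cytotoxicity.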

[5] = read-out: Interleukin-8 (IL8), CXCL8 (gene 3576); assay: BSK_CASM3C_IL8: BioMAP Diversity Plus: CASM3C Assay for Interleukin-8 (IL8) Biomarker Activity (AID 2283042); conditions: primary human coronary artery smooth muscle cells; actives raise or lower the signal;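 note: IL-8 protein level quantified by ELISA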
[6] = read-out: Urokinase-type plasminogen activator receptor (uPAR), PLAUR (gene 5329); assay: BSK_CASM3C_uPAR: BioMAP Diversity Plus: CASM3C Assay for Urokinase-type plasminogen activator receptor (uPAR) Biomarker Activity (AID 2283054); conditions: primary human coronary artery smooth muscle cells; actives raise or lower the signal;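 note: cell-surface uPAR protein level quantified by ELISA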
[7] = read-out: Transforming growth factor beta 1 (TGFb1), TGFB1 (gene 7040); assay: BSK_KF3CT_TGFb1: BioMAP Diversity Plus: KF3CT Assay for Transforming growth factor beta 1 (TGFb1) Biomarker Activity (AID 2283072); conditions: primary human keratinocytes with fibroblasts; actives raise or lower the signal
Outline: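 Human keratinocyte/foreskin fibroblast co-culture; TGF-b1 measured by ELISA 24 h after dosing, fitted bidirectionally versus DMSO. Cytotoxicity checked in parallel cultures by total protein (SRB staining, 560 nm).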

[8] = BSK_BT_PBMCCytotoxicity: PBMC Cytotoxicity Assessment in the BioMAP Diversity Plus: BT Assay (AID 2284225); conditions: primary human B cells with PBMC;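 note: PBMC viability measured by Alamar Blue dye reduction fluorescence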
Outline: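 PBMC (75,000/well) pretreated with compound 1 h, then activated with SEB and TSST-1 (20 ng/mL each final), incubated 90 h; Alamar Blue added 6 h, fluorescence read at 546/580 nm. Fitted relative to DMSO.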

[9] = BSK_BT_Bcell_Proliferation: Viability Assessment in the BioMAP Diversity Plus: BT Assay for B cell Proliferation (AID 2284227); conditions: primary human B cells with PBMC
Outline: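 Human B cell/PBMC co-culture; test chemical added; 72 h; TCA fix (10%), 0.1% SRB stain, A560 for total protein as a proliferation read-out; positive-direction fit vs DMSO baseline.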

[10] = read-out: Interleukin 6 (IL6), IL6 (gene 3569); assay: BSK_BT_xIL6: BioMAP Diversity Plus: BT Assay for Interleukin 6 (IL6) Biomarker Activity (AID 2284228); conditions: primary human B cells with PBMC
Outline: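 Readout: secreted IL-6 via Luminex xMAP multiplex, 24 h post-dosing. System: primary human B cells co-cultured with PBMC. Signal change scored relative to DMSO vehicle, positive fitting direction.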

[11] = read-out: Collagen III, COL3A1 (gene 1281); assay: BSK_MyoF_CollagenIII: BioMAP Diversity Plus: MyoF Assay for Collagen III Biomarker Activity (AID 2284239); conditions: primary human lung fibroblasts
Outline: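 Lung fibroblast culture; 24 h compound exposure; collagen III by ELISA; gain-of-signal fit vs DMSO baseline.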

[12] = read-out: Interleukin 2 (IL2), IL2 (gene 3558); assay: BSK_BT_xIL2: BioMAP Diversity Plus: BT Assay for Interleukin 2 (IL2) Biomarker Activity (AID 2284245); conditions: primary human B cells with PBMC
Outline: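 Human B cell plus PBMC co-culture, 24 h after chemical dosing; secreted IL-2 quantified by Luminex xMAP multiplex, fitted for signal gain against DMSO baseline.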

[13] = read-out: Collagen IV, COL4A1 (gene 1282); assay: BSK_MyoF_CollagenIV: BioMAP Diversity Plus: MyoF Assay for Collagen IV Biomarker Activity (AID 2284247); conditions: primary human lung fibroblasts
Outline: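 Primary human lung fibroblasts (MyoF system) dosed 24 h; Collagen IV measured by ELISA. Activity fitted in positive direction against DMSO; cytotoxicity tracked by SRB total-protein staining in parallel cultures.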

[14] = read-out: Plasminogen activator inhibitor-1 (PAI1), SERPINE1 (gene 5054); assay: BSK_MyoF_PAI1: BioMAP Diversity Plus: MyoF Assay for Plasminogen activator inhibitor-1 (PAI1) Biomarker Activity (AID 2284256); conditions: primary human lung fibroblasts
Outline: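 MyoF lung fibroblasts, human primary; compound 24 h; PAI-1 ELISA; positive-direction fit vs DMSO baseline; parallel SRB total-protein staining for cytotoxicity.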

[15] = read-out: Matrix Metallopeptidase 1 (MMP1), MMP1 (gene 4312); assay: BSK_MyoF_MMP1: BioMAP Diversity Plus: MyoF Assay for Matrix Metallopeptidase 1 (MMP1) Biomarker Activity (AID 2284268); conditions: primary human lung fibroblasts
Outline: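 Cells: human lung fibroblasts. Exposure: 24 h chemical dosing. Detection: ELISA for MMP1. Analysis: upward fitting against DMSO negative control.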

[16] = read-out: TIMP metallopeptidase inhibitor 1 (TIMP1), TIMP1 (gene 7076); assay: BSK_MyoF_TIMP1: BioMAP Diversity Plus: MyoF Assay for TIMP metallopeptidase inhibitor 1 (TIMP1) Biomarker Activity (AID 2284269); conditions: primary human lung fibroblasts
Outline: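 ELISA read-out of TIMP-1 from primary human lung fibroblast cultures 24 h after compound dosing; gain of signal relative to DMSO vehicle baseline defines activity.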

[17] = target: Retinoic acid receptor alpha (Homo sapiens) (UniProt P10276); assay: ATG_DR5_RAR_CIS: Attagene CIS-FACTORIAL HepG2 Assay for human Retinoic Acid Receptor Alpha (RARE), DR5 submotif (AID 2282934); conditions: HepG2 Attagene cis-factorial RARE DR5 reporter, mRNA; actives raise or lower the signal;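 for AC50: reporter responds to endogenous RAR alpha beta and gamma in HepG2 not RARA alone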
Chain of Retinoic acid receptor alpha (Homo sapiens) (P10276 whole entry, looked up): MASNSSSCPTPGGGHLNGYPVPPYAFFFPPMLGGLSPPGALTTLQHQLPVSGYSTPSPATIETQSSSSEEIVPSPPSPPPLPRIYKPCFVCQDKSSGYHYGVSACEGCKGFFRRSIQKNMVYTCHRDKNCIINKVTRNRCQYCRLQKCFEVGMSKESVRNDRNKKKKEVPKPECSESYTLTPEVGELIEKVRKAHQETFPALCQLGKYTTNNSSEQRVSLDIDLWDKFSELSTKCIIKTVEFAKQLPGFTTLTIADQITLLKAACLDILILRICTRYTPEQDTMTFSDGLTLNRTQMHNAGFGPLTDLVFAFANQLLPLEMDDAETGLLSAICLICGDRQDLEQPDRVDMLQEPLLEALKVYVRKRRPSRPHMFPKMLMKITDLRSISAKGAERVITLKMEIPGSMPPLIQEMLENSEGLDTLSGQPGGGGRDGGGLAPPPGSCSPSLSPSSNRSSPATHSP
Outline: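 Transient MRTU transfection of HepG2; 24 h compound treatment; TriZol RNA, oligo(dT) RT, PCR, FAM labelling, capillary electrophoresis. Bidirectional fit vs DMSO. Endogenous TF activity at DR5 RARE.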

[18] = target: Peroxisome proliferator-activated receptor gamma (Homo sapiens) (UniProt P37231); assay: OT_PPARg_PPARgSRC1_1440: Odyssey Thera (OT) 24-hour Protein-Complementation Assay for Peroxisome Proliferator-activated Receptor Gamma/ SRC-1 Co-activator (AID 2283388; active = hit-call score of the fitted dose curve at least 0.9, where 1 is the maximum;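 note: nuclear to cytoplasmic ratio of reconstituted Venus YFP fluorescence in fixed imaged cells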)
Chain of Peroxisome proliferator-activated receptor gamma (Homo sapiens) (P37231 whole entry, looked up, the tested form may be a part): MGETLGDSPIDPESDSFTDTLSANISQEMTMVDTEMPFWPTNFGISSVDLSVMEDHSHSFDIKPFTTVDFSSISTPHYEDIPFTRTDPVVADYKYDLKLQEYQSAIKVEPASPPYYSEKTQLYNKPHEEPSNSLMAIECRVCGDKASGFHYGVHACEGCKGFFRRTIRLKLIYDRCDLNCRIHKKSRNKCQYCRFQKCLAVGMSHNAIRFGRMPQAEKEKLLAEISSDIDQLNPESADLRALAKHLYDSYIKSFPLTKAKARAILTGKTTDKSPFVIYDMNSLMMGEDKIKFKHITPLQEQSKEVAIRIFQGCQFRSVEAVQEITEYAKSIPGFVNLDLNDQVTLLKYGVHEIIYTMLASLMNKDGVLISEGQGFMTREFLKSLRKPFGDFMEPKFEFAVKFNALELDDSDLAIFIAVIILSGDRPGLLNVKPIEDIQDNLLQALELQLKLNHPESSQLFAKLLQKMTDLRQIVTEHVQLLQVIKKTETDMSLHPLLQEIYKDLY
Outline: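 Readout: nuclear-to-cytoplasmic 488 nm fluorescence ratio, ≥350 cells per image, 8 images per well, after 24 h compound exposure of HEK293T expressing PPARg/SRC-1 split-YFP fusions. Activity fitted in positive direction against DMSO.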

[19] = ACEA_AR_agonist_AUC_viability: ACEA Biosciences xCELLigence Real-Time Cell Analysis on Androgen Receptor Agonism for Viability (AID 2283775; active = hit-call score of the fitted dose curve at least 0.9, where 1 is the maximum;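 for AC50: viability read 80 hours after compound addition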)
Outline: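 Real-time impedance tracking of 22Rv1 growth, readings every 5 min for 5 h then hourly; area-under-curve viability endpoint at 80 hours, relative to DMSO. Compounds at eight concentrations, 1:4 steps, top 100 uM, n = 2.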

[20] = ACEA_AR_antagonist_AUC_viability: ACEA Biosciences xCELLigence Real-Time Cell Analysis on Androgen Receptor Antagonism for Viability (AID 2283776; active = hit-call score of the fitted dose curve at least 0.9, where 1 is the maximum;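 note: 22Rv1 human prostate cancer cells growing on impedance electrode plates; hits lower the growth signal relative to DMSO meaning cytotoxicity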)
Outline: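 Impedance read-out (RT-CES): area under growth curve at 80 h post-dose, loss of signal scored vs DMSO baseline. 22Rv1 cells; 8-pt 1:4 series, top 100 uM final, ≤0.5% DMSO; biological duplicate.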

Measured: AC50

CNC(=O)Oc1cc(C)c(SC)c(C)c1
active: [6] 20 µM | [8] 15.6 µM | [9] 20.1 µM | [10] 8.6 µM
not listed: [17] | [18] | [19] | [20]
inactive: all other assays above

Clc1ccc(-c2ccccc2)cc1
active: [14] 0.121 µM
not listed: [1] | [17] | [18] | [19] | [20]
inactive: all other assays above

ClCCCCCCCl
inactive: [17]

CCC(C)c1cc([N+](=O)[O-])cc([N+](=O)[O-])c1OC(=O)C=C(C)C (centres undefined)
active: [2] 14.5 µM | [3] 8.71 µM | [4] 3.97 µM | [5] 9.2 µM | [7] 12.4 µM | [8] 20 µM | [9] 32.6 µM | [10] 20 µM | [11] 5.36 µM | [12] 30.9 µM | [13] 12.3 µM | [14] 11.6 µM | [16] 13.5 µM
inactive: [15]

O=c1[nH]c(Cl)c(Cl)cc1Cl
active: [15] 20 µM
not listed: [18] | [19] | [20]
inactive: all other assays above

Nc1ccc([N+](=O)[O-])cc1N
inactive: [1]

COC(C)(C)CCC[C@H](C)C/C=C/C(C)=C/C(=O)OC(C)C
active: [2] 37.4 µM | [3] 32 µM | [6] 31.2 µM | [7] 15.3 µM | [8] 20 µM | [9] 28.8 µM | [10] 20 µM | [12] 28.4 µM | [15] 26.9 µM
inactive: [4] | [5] | [11] | [13] | [14] | [16]

CCOP(=O)(OCC)Oc1ccc([N+](=O)[O-])cc1
inactive: [17] | [18]

COc1ccc(CO)cc1
inactive: [5] | [6]

CC1(C)[C@H](C(=O)O[C@H](C#N)c2cccc(Oc3ccccc3)c2)[C@@H]1C=C(Br)Br
inactive: [2] | [3] | [4] | [5] | [6] | [7] | [18] | [19] | [20] | [8] | [9] | [10] | [11] | [13] | [14] | [15] | [16]
active: [4] 1.2 µM | [19] 50 µM | [20] 50 µM | [9] 20 µM | [10] 15.2 µM | [12] 29.1 µM and 20 µM

O=c1c2ccccc2c(=O)c2c1cc(Cl)c1[nH]c3c([nH]c12)c(Cl)cc1c(=O)c2ccccc2c(=O)c13
not listed: [1] | [17] | [18] | [19] | [20]
inactive: all other assays above

Oc1ccc(C2(c3ccc(O)cc3)c3ccccc3-c3ccccc32)cc1
active: [3] 33.9 µM and 35.7 µM | [5] 27 µM and 24.3 µM | [6] 20 µM and 25.7 µM

O=[N+]([O-])O.O=[N+]([O-])O.[Cd]
active: [17] 2.08 µM

Oc1cc(Cl)ccc1Cl
active: [14] 0.245 µM
not listed: [1] | [19]
inactive: all other assays above

CCc1cc(C)cc(CC)c1-c1c(OC(=O)C(C)(C)C)n2n(c1=O)CCOCC2
active: [7] 20 µM
not listed: [1] | [17] | [18] | [19] | [20]
inactive: all other assays above

CN1C(=O)CCS(=O)(=O)C1c1ccc(Cl)cc1 (centres undefined)
inactive: [17]

Cc1ccccc1CCl
inactive: [17]

C[C@]12CC[C@H](O)C[C@H]1CC[C@@H]1[C@@H]2C[C@@H](O)[C@]2(C)[C@@H](C3=CC(=O)OC3)CC[C@]12O
inactive: [1]

CC(C)(Cl)Cl
active: [20] 0.413 µM
inactive: [18] | [19]

CNC(=N[N+](=O)[O-])NCC1CCOC1 (centres undefined)
inactive: [19] | [20]

CC1(C)CC(=O)CC(C)(C)N1[O]
inactive: [17]

O=S(=O)(O)OOS(=O)(=O)O
inactive: [18] | [19] | [20]

O=[N+]([O-])O
inactive: [17] | [3] | [5] | [6] | [18] | [19] | [20]

CCOC(=O)NC(=S)Nc1ccccc1NC(=S)NC(=O)OCC
inactive: [18]
active: [20] 4.35 µM
